Bst PK mod = modulators of Bacillus stearothermophilus pyruvate kinase; purified pyruvate kinase, luminescence ATP production; ribose 5-phosphate activator present at AC10; Potency, µM; 51,000 compounds, 1.2% hits; in the data active means potency below about 11 µM; inconclusive means mostly about 12 µM to 25 µM;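 the screen sought inhibitors and activators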;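 further: potency means the concentration at half of the fitted maximal effect; scaled between full activation by ribose 5 phosphate and full inhibition by luteolin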
Luciferase inh = inhibitors of firefly luciferase; Potency, µM (titrated, usually from 57.1 µM), inactives show at the highest dose activity change, negative = inhibition, actives largely listed as inhibitors; 72,000 compounds, 2.2% hits; purified firefly luciferase, luminescence, 8 min; P08659; further: potency means the concentration at half of the fitted maximal effect; on the % scale 0 is the no-effect control and ±100 the full control effect; nearly all actives have a fitted effect of over 40% in size
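Luminescence read-out after 8 min at room temperature; enzyme reaction used luciferin plus 10 uM ATP (linear range) in imidazole buffer pH 7.2 with KCl, MgCl2, Tween 20 and BSA. Each sample was run as a titration.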
HBB splice mod = hemoglobin beta splicing modulation | HBB splicing reporter cell assay, activation; EGFP reporter with mutant IVS2-654 intron; response scale: normalised to 500 nM splice-correcting PNA | Potency, µM (series often up to 46.1 µM), inactives show at the highest dose activation, hits mostly activators | 65,000 compounds, 0.06% hits | AID 925; further: potency means the concentration at half of the fitted maximal effect; 0% is about no effect
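HeLa cells stably expressing EGFP interrupted by mutant beta-globin intron 2 (IVS2-654), 500/well in 2% FCS. Treated with compound for 2 days at 37C. Splicing correction scored as total well GFP intensity (488 nm excitation, 500-520 nm emission); 500 nM antisense PNA served as control.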
GBA activity = modulators of human glucocerebrosidase | 48,000 compounds, 1.1% hits | P04062 | AID 360 | purified enzyme, resorufin glucoside fluorescence (screen aimed at inhibitors), 20 min | Potency, µM; in the data active means potency below about 15 µM; inconclusive means mostly about 16 µM to 33 µM;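 further: potency means the concentration at half of the fitted maximal effect; the screen sought inhibitors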
Target sequence (P04062 whole entry, looked up): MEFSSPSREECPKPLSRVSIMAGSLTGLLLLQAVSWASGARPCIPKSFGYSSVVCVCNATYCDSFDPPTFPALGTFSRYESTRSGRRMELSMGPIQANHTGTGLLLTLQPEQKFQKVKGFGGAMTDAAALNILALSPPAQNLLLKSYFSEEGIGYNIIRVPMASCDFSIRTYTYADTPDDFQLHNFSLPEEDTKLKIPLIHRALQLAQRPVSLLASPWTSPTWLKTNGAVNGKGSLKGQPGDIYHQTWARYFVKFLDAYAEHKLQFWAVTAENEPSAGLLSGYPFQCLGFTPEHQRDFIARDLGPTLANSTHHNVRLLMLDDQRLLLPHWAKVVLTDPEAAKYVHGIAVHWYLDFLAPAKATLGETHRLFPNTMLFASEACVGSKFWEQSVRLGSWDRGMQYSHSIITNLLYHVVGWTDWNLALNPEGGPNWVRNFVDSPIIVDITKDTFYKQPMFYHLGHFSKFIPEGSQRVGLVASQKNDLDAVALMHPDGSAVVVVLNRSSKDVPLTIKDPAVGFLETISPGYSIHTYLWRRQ
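Normal human glucocerebrosidase (0.2 nM final) was assayed with resorufin β-D-glucopyranoside (30 uM final) in 50mM citric acid/KH2PO4, 10mM sodium taurocholate, 0.01% tween-20, pH 5.9. Compounds were titrated; fluorescence (Ex 548, Em 600) read after 20 min at RT.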
UbGFP stabilizer = inhibits proteasome, raising ubiquitin-GFP reporter fluorescence; Ubiquitin-GFP reporter cells, proteasome inhibition, GFP fluorescence; response scale: untreated = 0%, 10 µM MG-132 = 100%; Potency, µM (titrated, usually from 45.9 µM), for inactives: at the top dose activation (GFP accumulation), hits mostly activators; 67,000 tested, under 10 active; AID 526; active means well fitted activation curve with a large enough effect, not every such curve was filed as active; inconclusive means small, poorly fitted or top-dose-only effect, or another doubt; inactive means no such curve, though single readings can be large or run the other way; further: potency means the concentration at half of the fitted maximal effect
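Reporter cells (U2OS, ubiquitin-G76V-GFP fusion) are plated overnight, then treated 4 hr at 37 °C with compound titrations from 46 uM down to 2.9 nM. Activity is scaled against untreated cells and 10 uM MG-132.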
GFP derepression = epigenetic modulators derepressing GFP locus in mouse cells. mouse C127i GFP locus derepression, cytometry, 30 h. Potency, µM (doses to about 46.1 µM), for inactives: top-dose GFP derepression (activation). 68,000 compounds, 0.09% hits. AID 597; further: % of control where 0% means no effect
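Derepression screen: silenced CMV-GFP reporter in murine C127i cells, 30 h compound incubation at 37 C, washed cells imaged by laser-scanning cytometer to enumerate GFP-expressing objects of 20 to 120 um.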
* = called active by the depositor; i = inactive; u = inconclusive; x = not tested or not shown; [ ] = remark or other dose. Shown are actives, neighbours in structure and some others; about 3.3% of the full set was active somewhere. Unless noted, the call rests on the fitted dose curve; in most records, active means well fitted curve in the direction sought with a large enough effect; inconclusive means small, poorly fitted or top-dose-only effect, or another doubt; inactive means no such curve, though single readings can be large; an effect the other way counts as inactive or inconclusive.

SMILES	Bst PK mod	Luciferase inh	HBB splice mod	GBA activity	UbGFP stabilizer	GFP derepression
COc1cccc(Nc2ncc3nc(C)c(=O)n(Cc4cccs4)c3n2)c1	x	0.9%[11.4 µM]	15.8µM*	x	24.7%	18.9%[9.22 µM]
N=c1nc(N)nc2n1NC(c1ccc(F)cc1)=CS2	3.61*	-26.4%	x	>76.9	5.2%	1.2%
O=C(OCN1C(=O)c2ccccc2C1=O)c1cccs1	x	0.9%	0.0%[9.22 µM]	x	-1.8%	2.2%
O=C(Cc1ccc(F)cc1)OCC(=O)c1cc2ccccc2o1	>57	-43.6%	-4.3%	>76.9	0.0%	2.5%
CC(C)NC(=O)N1CCC2(CC1)CCN(C(=O)c1ccncc1)CC2	x	2.9%[11.4 µM]	2.4%	x	2.2%	2.3%[9.22 µM]
COC(=O)c1c(C)n(-c2ccccc2)c2ccc(O)cc12	>57	-2.6%	-4.7%	>76.9	-10.9%	-1.2%
Oc1cc2ccccc2cc1-c1n[nH]c(=S)o1	>57	3.0%	x	12.4*	-1.9%	1.2%
O=C(Nc1ccccc1)Nc1ccccn1	x	-25.4%	-1.7%	>76.9	5.3%	5.9%
CN=CC1=C(O)c2ccccc2C1=O	x	1.0%	3.0%	>76.9	11.0%	0.0%
CN(C)c1ccc(-c2nc3ccccc3n2C)cc1	1.11*	0.631µM*	-1.0%	u	6.3%	-1.3%
Cc1ccc(/C=N/c2sc3c(c2C#N)CCC3)s1	4.29*	1.58µM*	-0.7%	11.4*	-4.8%	-0.4%
O=C(Nc1cccnc1)Nc1ccccc1Cl	x	-19.3%	2.2%	14.9*	-5.4%	-0.1%
COCCn1c(=O)c(-c2ccc(F)cc2)nc2cnc(Nc3cccc(OC)c3)nc21	x	0.7%[11.4 µM]	20µM*	x	u	2.7%[9.22 µM]
CCn1c(SCC(=O)c2c[nH]c3ccccc23)nnc1-c1cccs1	>57	0.2%	u	>76.9	11.7%	20µM*
Cc1nnc(NC(=O)C2CCN(c3nnnn3-c3ccccc3)CC2)s1	>57	1.5%	-4.6%	8.69*	-1.0%	0.0%
CCOC(=O)OCC1OC(C#Cc2ccc(C(C)(C)C)cc2)C=CC1OC(=O)OCC (stereo not given)	x	x	0.0%[9.22 µM]	x	x	x
Cc1ccc2[nH]c(-c3ccccc3)cc(=O)c2c1	x	5.01µM*	-3.7%[0.0738 µM]	x	-0.8%[9.17 µM]	0.0%
c1ccc(CCc2nc(-c3ccccn3)no2)cc1	>57	-22.0%	-0.3%	>76.9	0.0%	0.0%
COc1cccc(Nc2ncc3nc(-c4cccs4)c(=O)n(CCC#N)c3n2)c1	x	2.0%[11.4 µM]	6.5%	x	6.31µM*	u
Cc1cn([C@H]2C[C@H](O)[C@@H](COC(N)=O)O2)c(=O)[nH]c1=O	x	1.4%[11.4 µM]	2.8%[9.22 µM]	x	-4.6%[9.17 µM]	0.0%[9.22 µM]
O=C(Nc1ccc2c(c1)OCCO2)C1CCN(S(=O)(=O)c2cccc3nsnc23)CC1	9.29*	1.5%	1.3%	>76.9	0.8%	-3.5%
Cc1ccc2nc(C(O)C(O)c3nc4ccc(C)cc4[nH]3)[nH]c2c1 (stereo not given)	x	-27.6%	x	>76.9	-4.5%	-1.0%
O=S(=O)(Nc1ccc2c(c1)OCCO2)c1cccc2nsnc12	8.56*	-13.9%	-0.6%	x	12.7%	0.0%
Cc1cccc(CNc2ccnc(-c3ccoc3)n2)c1	x	2.6%[2.29 µM]	5.4%	x	-7.6%	2.3%[9.22 µM]
Cn1c(=O)c(-c2cccs2)nc2cncnc21	x	0.0%[11.4 µM]	2.7%	x	4.0%	13.1%[9.22 µM]
Clc1cccc(C=NC=Nc2cccc(Cl)c2)c1	x	2µM*	x	x	2.1%	1.4%
O=C(Nc1ccccc1)Nc1cccc2cccnc12	x	20µM*	1.4%	>76.9	-5.1%	-1.0%
COc1ccccc1NC(=O)CSc1nnc(-c2ccco2)n1Cc1ccco1	x	25.1µM*	-1.5%	>76.9	0.0%	5.7%

High-throughput results deposited in PubChem by National Center for Advancing Translational Sciences (NCATS).
